Measurements from PubChem BioAssay (NCATS).
Results filed as inconclusive are left out. Entries that show only a call come without a potency. Calls of active or inactive are those of the source. Calls come from the whole dose curve; as a rule, active = well fitted cell-killing curve with a large enough effect; inconclusive = small, poorly fitted or top-dose-only effect; inactive = no such curve, though single readings can be large or run the other way.

Assay: qHTS of pediatric cancer cell lines to identify multiple opportunities for drug repurposing: Primary screen for SJ-GBM2 cells (AID 1347091)
Settings: SJ-GBM2 viability, CellTiter-Glo luminescence, 48 h; series mostly up to 46 µM
Source text: Drug repurposing or repositioning has been offered as a strategy for drug development in oncology programs. This approach has special potential for childhood cancers and other rare or orphan diseases, where the expected return on new drug development has been a disincentive to pharmaceuticals.
In this project we exploit the poly-pharmacology of drugs to discover new indications via phenotypic screening of a panel of 19 well-characterized cell lines derived from solid tumors seen in children and adolescents. The goal is to identify approved drugs with previously unrecognized anticancer properties that has the potential to reveal new mechanisms and biological processes involved in carcinogenesis or drug resistance. We employed a titration-based paradigm (quantitative high-throughput screening or qHTS), where all compounds were tested at multiple concentrations for their effect on cell viability. Concentration-response curves (CRCs) were derived directly from the primary screen, and both potency and efficacy values were used to identify compounds with robust bioactivity profiles. We screened the NIH Chemical Genomics Center (NCGC) Pharmaceutical Collection (NPC) and Mechanism Interrogation Plate (MIPE) small molecule collections of approved and investigational compounds against these cell lines; and measured metabolically active cells after 48 hours of compound treatment as a proxy for cell viability.
Assay Submitter: Nathalia J. Martinez, National Center for Advancing Translational Sciences, National Institutes of Health, Rockville, MD, USA; email: natalia.martinez@nih.gov
[1] Shen, M et al. Quantitative high-throughput phenotypic screening of pediatric cancer cell lines identifies multiple opportunities for drug repurposing. Oncotarget 2017 Dec 19;9(4):4758-4772. PMID 29435139.
The cells were obtained from University of North Carolina (UNC), Pediatric Preclinical Testing Program (PPT), and Coriell Institute (CI).
qHTS cell viability assay:
Cells were assayed in growth media at a density of 500-1,000 cells/well. Five microliters of cells were dispensed into 1,536-well, white, solid-bottom, TC-treated plates (Greiner Bio One) using a multidrop dispenser and incubated at 37 degrees C, 5% CO2, under a humidified atmosphere for 5 hours. Twenty-three nanoliters of compounds and controls (neutral control DMSO or positive control bortezomib at final concentration of 2.3 µM) were subsequently transferred by Kalypsys pintool. For primary screens, the MIPE collection was tested at 11-point dilutions (final concentrations range from 0.78 nM to 46 µM) and the NPC collection at 8-point dilutions (final concentrations range from 0.59 nM to 46 µM). Compounds tested in follow-up screens were assayed at 11-point dilutions. Cells were incubated for 48 hours, followed by addition of 3 uL of CellTiter-Glo (Promega). After a 15 min incubation at room temperature, samples were analyzed for luminescence intensity using a ViewLux High-throughput CCD imager equipped with clear filters.
Potency is the fitted concentration of half-maximal effect.

Row | SMILES | Potency
1 | CC(C)(C)NC[C@H](O)c1ccc(O)cc1Cl | inactive
2 | CO[C@H]1CCC(O[C@H]2C[C@H]([C@]3(C)CC[C@]4(C[C@H](O)[C@@H](C)[C@@H]([C@@H](C)C=C(C)C(=O)[C@H](C)C[C@H](C)C(=O)O)O4)O3)O[C@]3(O[C@@H]([C@H]4O[C@@](O)(CO)[C@H](C)C[C@H]4C)C[C@H]3C)[C@H]2C)O[C@H]1C (stereo not given in full) | 2.09 µM (active)
3 | CC1=C(C(=O)O)N2C(=O)[C@@H](N)[C@H]2SC1 | inactive
4 | CC(C)(C)[C@]1(O)C[C@@H]2OC(=O)C[C@@]23C(=O)O[C@@H]2OC(=O)[C@H](O)C213 (stereo not given in full) | inactive
5 | O=C(Oc1ccc([N+](=O)[O-])cc1)N1CCC(C(O)(c2ccc3c(c2)OCO3)c2ccc3c(c2)OCO3)CC1 | inactive
6 | O=C(Nc1ccccc1-c1ccc(Cl)cc1)c1cccnc1Cl | inactive
7 | COc1cc2cc(c1Cl)N(C)C(=O)C[C@H](OC(=O)C(C)C)[C@]1(C)O[C@H]1[C@H](C)[C@@H]1C[C@@](O)(NC(=O)O1)[C@H](OC)C=CC=C(C)C2 | 0.001 µM (active)
8 | CC[C@@H]1[C@@H](C)O[C@@](O)([C@@H](C)[C@H](O)[C@H](C)[C@H]2OC(=O)C=CC=C[C@@H](C)[C@@H]([C@@H](C)[C@@H](O)[C@H](C)[C@@]3(O)C[C@H](O[C@H]4C[C@H](O)[C@H](O)[C@H](C)O4)[C@H](CC)[C@@H](C)O3)OC(=O)C=CC=C[C@@H]2C)C[C@H]1O[C@H]1C[C@H](O)[C@H](O)[C@H](C)O1 | 0.526 µM (active)
9 | C=CCC1=C(C)C(OC(=O)C2C(C=C(C)C)C2(C)C)CC1=O (stereo not given) | 30.6 µM (active)
10 | CC(C)[C@]12O[C@@H]1[C@@H]1O[C@]13[C@]1(O[C@H]1C[C@@H]1C4=C(CC[C@@]13C)C(=O)OC4)[C@H]2O | 0.001 µM (active)
11 | CC[C@@]1(O)C(=O)OCc2c1cc1n(c2=O)Cc2cc3ccccc3nc2-1 | 0.0105 µM (active)
12 | C1=C2CCCN[C@H]2[C@@H]2C[C@H]1[C@@H]1CCCCN1C2 | inactive
13 | CCCC[N+]1(C)[C@H]2CC(OC(=O)[C@H](CO)c3ccccc3)C[C@H]1[C@H]1O[C@H]12 (stereo not given in full) | inactive
14 | CC1=C(O)C(=O)C=C2C1=CC=C1[C@@]2(C)CC[C@@]2(C)[C@@H]3C[C@](C)(C(=O)O)CC[C@]3(C)CC[C@]12C | 0.935 µM (active)
15 | CC1=NN=C(c2ccc(N)cc2)c2cc3c(cc2C1)OCO3 | inactive
16 | O=[N+]([O-])c1cc([N+](=O)[O-])c2ccccc2c1 | inactive
17 | CC(C)NCC(O)c1ccc([N+](=O)[O-])cc1 (stereo not given) | inactive
18 | CCC(=O)O[C@@H]1C=C2CCC3C(CCC4(C)C3CC[C@@H]4OC(=O)CC)C2CC1 (stereo not given in full) | inactive
19 | C[C@@H]1CC[C@@]2(OC1)O[C@H]1C[C@H]3[C@@H]4CC=C5C[C@@H](O[C@@H]6O[C@H](CO)[C@@H](O[C@@H]7O[C@@H](C)[C@H](O)[C@@H](O)[C@@H]7O)[C@H](O)[C@@H]6O[C@@H]6O[C@@H](C)[C@H](O)[C@@H](O)[C@@H]6O)CC[C@]5(C)[C@@H]4CC[C@]3(C)[C@@H]1[C@H]2C | 5.26 µM (active)
20 | O=S(=O)(CC1CS1)c1ccc(Oc2ccccc2)cc1 (stereo not given) | 26.4 µM (active)

Row | SMILES | Potency
21 | C[C@]12CC[C@H]3[C@@H](CCC4=CC(=O)CC[C@@]43C)[C@H]1CC[C@H]2OC(=O)CCC1CCCC1 | inactive
22 | Cc1ccccc1-n1c(Cn2ncc3c(N)ncnc32)nc2cccc(C)c2c1=O | 0.0074 µM (active)
23 | CC(C)N[C@@H]1CCn2c(=O)[nH]c3cccc(c32)[C@@H]1O | 6.62 µM (active)
24 | CC[C@H]1C=CC=CC[C@@H](C)[C@H](O)[C@@](C)(O)C(=O)[C@@H](C)[C@H](O)[C@@H](C)C(=O)[C@@H](C)[C@H](O)[C@@H](C)C=CC(=O)O[C@@H]2[C@@H](C)[C@H](CC1)O[C@]1(CC[C@H](C)[C@H](C[C@@H](C)O)O1)[C@H]2C | 0.264 µM (active)
25 | O=c1[nH]c2ccccc2n1C1CCN(Cc2ccc(-c3[nH]c4cc5ncnc5cc4nc3-c3ccccc3)cc2)CC1 | 3.32 µM (active)
26 | C[C@]12CCC(=O)C(O)=C1CC[C@@H]1[C@H]3CCC(=O)[C@@]3(C)CC[C@@H]12 | inactive
27 | CC(C)[C@H]1C(=O)N[C@H](CO)Cc2c[nH]c3cccc(c23)N1C | inactive
28 | CCOCCOC(C)=O | inactive
29 | C[C@@]12OC(=O)[C@]1([C@@H](O)[C@@H]1C=CCCC1)NC(=O)[C@H]2CCCl | 0.0105 µM (active)
30 | c1cc2c(cc1[C@H]1OC[C@H]3[C@H]1CO[C@H]3c1ccc3c(c1)OCO3)OCO2 | inactive
31 | OCCCBr | inactive
32 | COc1ccc(N(C(=O)Oc2c(C)cccc2C)c2ccnc(Nc3ccc(N4CCN(C)CC4)cc3)n2)c(OC)c1 | 8.33 µM (active)
33 | CC(=Cc1csc(C)n1)[C@@H]1C[C@H]2O[C@]2(C)CCC[C@H](C)[C@@H](O)[C@@H](C)C(=O)C(C)(C)[C@@H](O)CC(=O)O1 | 0.0296 µM (active)
34 | COc1cc([C@@H]2c3cc4c(cc3[C@@H](O)C3COC(=O)C32)OCO4)cc(OC)c1O (stereo not given in full) | 0.0148 µM (active)
35 | COC[C@H]1OC(=O)c2coc3c2[C@@]1(C)C1=C(C3=O)[C@@H]2CC[C@H](O)[C@@]2(C)C[C@@H]1OC(C)=O | 0.469 µM (active)
36 | O=C1CCC[C@@H]2[C@H]3CCCN4CCC[C@@H](CN12)[C@@H]34 | inactive
37 | CS(=O)(=O)c1ccc(C(=O)C2C(=O)CCCC2=O)c([N+](=O)[O-])c1 | inactive
38 | COc1ccc(CC2NCCc3cc(OC)c(OC)cc32)cc1OC (stereo not given) | inactive
39 | Oc1ccc2c3c1O[C@H]1[C@@H](O)C=C[C@H]4[C@@H](C2)NCC[C@@]341 | inactive
40 | CSCC[C@@H](NC(=O)[C@@H](Cc1ccccc1)NC(=O)CNC(=O)CNC(=O)[C@@H](N)Cc1ccc(O)cc1)C(=O)O | inactive
